Most compounds without a hit are left out; they make up all but 2.4% or so of the library.
D2 ag-1: D2 dopamine receptor (human) agonism. P14416. 340,000 compounds, 0.53% hits. HEK293 T-REx D2 cells, calcium flux agonist mode. activation, % at 2 µM;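 active means activation over 3 SD above normal in the single-dose calcium agonist read, cut at about 30% in these data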; further: 0% is about no effect
Target sequence (P14416 whole entry, looked up): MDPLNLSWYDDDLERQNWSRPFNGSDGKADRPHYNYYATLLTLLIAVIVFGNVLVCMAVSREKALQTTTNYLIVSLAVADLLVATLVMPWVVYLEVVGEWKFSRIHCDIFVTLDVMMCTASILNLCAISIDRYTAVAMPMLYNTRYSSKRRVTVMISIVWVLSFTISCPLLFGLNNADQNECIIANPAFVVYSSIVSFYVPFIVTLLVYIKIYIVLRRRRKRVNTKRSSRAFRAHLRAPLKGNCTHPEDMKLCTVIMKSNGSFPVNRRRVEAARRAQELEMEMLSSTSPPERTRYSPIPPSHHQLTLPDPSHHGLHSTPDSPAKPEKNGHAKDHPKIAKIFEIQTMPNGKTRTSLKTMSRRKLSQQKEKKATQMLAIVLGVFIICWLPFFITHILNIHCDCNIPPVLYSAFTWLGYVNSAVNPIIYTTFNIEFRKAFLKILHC
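Calcium-flux readout, 1 cycle/sec over 180 s following compound pin transfer, in inducible HEK293 Trex D2 cells (force-coupled); dopamine controls included. Positive calcium responses during this window marked compounds as potential agonists.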
D2 PAM-1: positive allosteric modulators of human D2 dopamine receptor; potentiation, % at 10 µM; P14416; HEK293 T-REx D2, calcium flux, EC20 dopamine potentiation; 340,000 compounds, 0.34% hits;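 active means potentiation over 3 SD above the plate norm, cut at about 30% in these data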; further: 0% is about no effect
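Using a no-wash calcium dye in inducible, force-coupled HEK293 Trex cells expressing D2, we tracked fluorescence each second for 180 s after compound, then for 180 s after EC20 dopamine to detect augmented signalling.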
D2 antag: antagonizes the human D2 dopamine receptor | P14416 | HEK293 TREx D2 cells, calcium flux, dopamine EC80 | inhibition, % at 10 µM | 340,000 compounds, 2% hits | AID 485344; in the data active means inhibition above about 30%; inactive means below that, where a call was filed; further: 0% is about no effect
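Read-out: kinetic calcium fluorescence (1 cycle/s) in inducible HEK293 T-REx D2 cells after an EC80 dopamine addition that followed 180 s compound preincubation. Loss of the dopamine response indicates antagonism.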
D2 ag-2: activates the human D2 dopamine receptor | 360,000 compounds, 0.084% hits | AID 624465 | activation, % (test concentration not listed) | DiscoveRx PathHunter D2 beta-arrestin, luminescence, 90 min; 100% = 57 uM dopamine signal; in the data active means activation above about 40%
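DiscoveRx PathHunter D2 beta-arrestin cells (2,100/well) attached overnight, then compound-stimulated 90 min at 37 C in HBSS/10 mM HEPES/0.1% Tween-20 buffer; beta-galactosidase complementation read by luminescence after 1 h at ambient temperature. Dopamine 57 uM final (EC100) as control.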
D2 PAM-2: positive allosteric modulators of human D2 dopamine receptor; P14416; DiscoveRx D2 beta-arrestin cells, luminescence, 90 min; 100% = 57 uM dopamine signal; potentiation, % (test concentration not listed); 360,000 compounds, 0.23% hits; AID 624464; in the data active means potentiation above about 50%
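PathHunter beta-arrestin assay in DiscoveRx D2 cells. Compounds were added with an EC20 of dopamine (50 nM final) for 90 min at 37 deg C. Luminescence was read 1 h after detection reagent, with 57 uM dopamine as the EC100 control.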
Numbers without * were called inactive; ? = inconclusive; · = no result shown.

SMILES | D2 ag-1 | D2 PAM-1 | D2 antag | D2 ag-2 | D2 PAM-2
FC(F)(F)c1ccccc1CN1CCN(C2CCCCCC2)CC1 | 0 | -32 | 44* | -2 | -16
Cc1ccc2c(c1)C1(C(=O)N2C)N2CC3(C)CN1CC(C)(C2)C3=O (centres undefined) | 1 | 33* | -3 | -2 | -2
CC(NC(=O)c1ccco1)C(=O)NC(C)c1cc(F)c(Cl)cc1Cl (centres undefined) | 1 | 30* | -3 | -5 | -19
Cn1c(CN2CCCCC2)nc2cc(NC(=O)c3ccccc3)ccc21 | 34* | -21 | 36* | ? | -3
COc1cc(C(C)=O)ccc1OCCCN1CCC(Cc2ccccc2)CC1 | -2 | 7 | 35* | -2 | -11
CC(CCc1ccccc1)N1CCN(Cc2ccccc2)CC1 (centres undefined) | 0 | -16 | 61* | -1 | -41
COCCn1c(C)cc(/C=C2/SC(=O)N(CC(=O)N3CCCC3)C2=O)c1C | 2 | -1 | 34* | -3 | 0
COc1cccc(C2CC(c3ccc(Cl)cc3Cl)n3nc(N)nc3N2)c1 (centres undefined) | 0 | 15 | 0 | 6 | -4
COc1ccc(CCn2c(C3CCCCC3)nc3c(c(=O)c4ccccc4n3C)c2=O)cc1 | 10 | -7 | 18 | -4 | -8
CC(NC(=O)c1ccc(Cl)cc1)c1nnc(SCc2ccc([N+](=O)[O-])cc2)n1C (centres undefined) | 1 | -11 | 32* | 1 | -4
COc1ccc2oc(C)c(C(=O)c3ccc([N+](=O)[O-])cc3)c2c1 | 19 | 14 | -2 | ? | 84*
N#CC(C#N)=c1ccc2c(c1)N1C3=C(CCCC3)CC3CCCCC31N=2 (centres undefined) | 3 | 6 | 3 | 3 | 71*
CCc1nn(CC(=O)Nc2ccc(C)c(F)c2)c(=O)c2cc3cc(C)ccc3n12 | 0 | 13 | · | · | ·
O=C(CCCCCn1c(=O)[nH]c2ccsc2c1=O)N1CCN(C2CCCCC2)CC1 | 10 | -5 | 53* | -2 | -1
O=C(CSc1nc2c(oc3ccccc32)c(=O)n1Cc1ccco1)Nc1ccccc1Cl | 0 | 2 | · | · | ·
COc1cccc(CNC(=O)CCc2c(C)nc3c(c2C)c(=O)n(C)c(=O)n3C)c1 | 1 | 18 | · | · | ·
CC1(C)C=C(c2ccc(C=O)s2)CC(C)(C)N1C=O | 0 | 10 | 19 | 2 | -14
COc1ccccc1N1CCN(CCN(C(=O)C2CCCCC2)c2ccccn2)CC1 | 0 | -19 | 70* | -3 | -37
O=C(CCc1ccccc1)NCc1nc2cccnc2n1Cc1ccc(F)cc1 | -1 | 17 | · | · | ·
Cc1cc(C)cc(CC(=O)N2CCC2(C)C(=O)NS(=O)(=O)c2cc(C)ccc2F)c1 (centres undefined) | · | · | · | -1 | 0
CCOc1cc(/C=C2\COc3ccccc3C2=O)cc(Br)c1OCC(=O)N(C)C | 11 | -1 | 44* | -1 | -5
COc1ccc2c(n1)Sc1nc3ccccc3nc1N2 | 92* | -5 | 49* | 4 | 2
CCN1C(=O)OC2(CCCCC2)C1(C)O (centres undefined) | 0 | 41* | 7 | · | ·
Cn1c(=O)c(/C=C/c2ccc(F)cc2)nc2ccccc21 | 0 | 5 | 8 | -2 | -9
Cc1ccc(/C=C2\CCC3=C2OC(N)=C(C#N)C3c2ccc(C)cc2)cc1 (centres undefined) | 72* | -5 | -35 | -3 | 7
SMILES | D2 ag-1 | D2 PAM-1 | D2 antag | D2 ag-2 | D2 PAM-2
O=C1c2ccccc2-c2onc3ccc(N4CCCC4)c1c23 | 19 | -18 | 13 | 4 | -1
CCOc1ccc2c(c1)C(C)=CC(C)(C)N2C(=O)Nc1ccccc1 | 0 | 34* | 2 | 6 | 14
Cc1nonc1C(=O)N/N=C/c1cccc(O)c1 | -1 | 15 | 33* | -5 | -1
C[C@@H]1COC(=O)[C@@H](CC(=O)OC(C)(C)C)C/C=C\C[C@H](CC(=O)NCCO)C(=O)N1 | · | · | · | -4 | -9
CC1Sc2ccc(S(=O)(=O)N(C)Cc3ccccc3)cc2NC1=O (centres undefined) | 1 | 4 | 4 | 8 | 4
COc1ccc(Cn2c(C3CCCCC3)nc3c(c(=O)c4ccccc4n3C)c2=O)cc1 | 5 | -3 | 42* | -3 | -16
COc1ccc(-c2[nH]ncc2CN2CCN(C(=O)c3cccs3)CC2)c(F)c1 | 0 | 2 | 14 | -3 | 11
COc1ccc(C(=O)NC2CCN(S(=O)(=O)c3ccccc3F)CC2)cc1 | 0 | 9 | 33* | -5 | -5
Cc1ccc2nc3ccc(N4CCCC4)nn3c(=O)c2c1 | -1 | -7 | 5 | -2 | -13
COc1ccc(CCNC(=O)C2Cc3ccccc3C(=O)O2)cc1 (centres undefined) | 1 | 9 | 8 | -1 | -4
CC1CCCN(CC(O)COC(c2ccccc2)c2ccccc2)C1 (centres undefined) | 1 | -10 | 50* | -1 | -10
Cc1cc(Nc2ccc(F)cc2)n2c(nc3ccccc32)c1C#N | 2 | 12 | · | · | ·
COc1ccc(S(=O)(=O)N2CCCCCC2)cc1NC(=O)Cc1ccccc1 | 1 | 3 | -1 | -5 | -3
CN(Cc1ccccc1)C(=O)CN1CCN(C(c2ccccc2)c2ccccc2)CC1 | -2 | -28 | 51* | -8 | -35
CCCCn1c(NC(=O)c2ccccc2)c(C#N)c2nc3ccccc3nc21 | 7 | 0 | 38* | 0 | 2
NC(=O)CCCCC(=O)OCCCc1cccs1 | -1 | 31* | 0 | 3 | -1
O=C(OCc1ccccc1)C1=[N+]([O-])OC(C(=O)OCc2ccccc2)C1c1c[nH]c2ccccc12 (centres undefined) | -1 | 2 | -11 | 6 | 63*
COc1ccc(O)c(CNn2c(-c3ccc(Br)cc3)nc3ccccc3c2=O)c1 | -2 | 3 | 50* | -3 | 8
COc1cc(/C=N/NC(=S)Nc2cccc(S(=O)(=O)N(C)C)c2)cc(OC)c1O | -2 | 40* | -7 | 6 | 10
O=C1C2CCCN2C(=O)N1CCCCN1CCN(c2ccc(F)cc2)CC1 (centres undefined) | 12 | -20 | 40* | 0 | -23
COc1ccc(S(=O)(=O)/N=C2/C=CC(=O)C(C)=C2C)cc1 | 0 | 16 | -2 | 11 | 10
O=C(CCNC(=O)c1ccccc1)NC1CCCc2ccccc21 (centres undefined) | · | 4 | -9 | 2 | 0
CC(C)NC(=O)N(C)C[C@H]1Oc2ncc(Br)cc2C(=O)N([C@H](C)CO)C[C@@H]1C | · | · | · | -9 | 2
O=C(NCCc1nc2ccccc2[nH]1)c1cc([N+](=O)[O-])cc([N+](=O)[O-])c1 | -1 | 7 | -10 | 14 | 59*
CC(=O)Nc1ccc2nc3c(=O)n(C)c(=O)n(C)c3nc2c1C | 1 | -2 | · | · | ·
